# Screens as filed in PubChem BioAssay.
# SW480 rerep = DNA re-replication induction in SW480 cells | SW480 DNA re-replication, Hoechst DNA content imaging, 48 h | Potency, µM (titrated, usually from 46.1 µM), for inactives: at the highest dose re-replication activation, usual class: activators | actives 1.8% (n = 340,000) | AID 624297; also: % of control where 0% means no effect; nearly all actives have a fitted effect of over 55% in size
#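 DNA re-replication was detected as more nuclei of elevated Hoechst intensity after 48 hr exposure to compound (23 nL pinned per well of 250 cells).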
# KB-V1 cytotox = KB-V1 MDR subline cytotoxicity; KB-V1 MDR cells viability, CellTiter-Glo, 72 h; Potency, µM (titrated, usually from 46.1 µM), hits mostly cytotoxic; actives 3.4% (n = 400,000); AID 1347076; also: % is scaled to controls: 0 for no effect and ±100 for the full control effect; nearly all actives have a fitted effect of over 60% in size
#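 Compound-treated KB-V1 multidrug-resistant cells, 72 h, 37 degrees C; viability by CellTiter-Glo. Fitted qHTS curves give the values.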
# KB-3-1 tox = kills parental KB-3-1 adenocarcinoma cells; KB-3-1 viability, CellTiter-Glo ATP luminescence, 72 h; actives 1.4% (n = 400,000); AID 1347075; Potency, µM (titrated, usually from 46.1 µM), most hits filed as cytotoxic; also: % is scaled to controls: 0 for no effect and ±100 for the full control effect; nearly all actives have a fitted effect of over 60% in size
#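 Cytotoxicity measured as CellTiter-Glo luminescence after 72 h at 37 C. Compound titrations were pinned onto drug-naive KB-3-1 parental adenocarcinoma cells grown in DMEM with 10% FBS, and normalized data fitted to concentration-response curves.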
# ELG1 repair inh = inhibitors of ELG1-dependent DNA repair in HEK293T cells; Potency, µM (highest dose often 46.1 µM), inactives show top-dose activity change, negative = inhibition, usual class: inhibitors; AID 504467; HEK293T ELG1-luciferase reporter, luminescence, 16 h; DNA damage induced by 5-fluorouridine; actives 2.3% (n = 330,000); also: % is scaled to controls: 0 for no effect and ±100 for the full control effect; nearly all actives have a fitted effect of over 55% in size
#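 5-Fluorouridine DNA damage + compound/DMSO, 2,000 cells/well, 16 h, 37 °C/5% CO2. ONE-Glo, 30 min RT, luminescence. Readout = decrease in reporter signal.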
# MCF10A rereplic = inducers of DNA re-replication in MCF 10A breast cells; MCF 10A DNA re-replication, Hoechst nuclear intensity, 48 h; Potency, µM (series often up to 46.1 µM), for the others: top-dose activity, positive = re-replication, most hits filed as activators; actives 2.9% (n = 350,000); AID 624296; also: % of control where 0% means no effect; nearly all actives have a fitted effect of over 50% in size
# * marks the source's active call; other numbers are inactive results; i = inactive; u = inconclusive; x = no result given; [ ] = dose if it differs, or a comment. This is a sample that favours compounds with a hit; in the whole collection about 8.1% have one here. Calls follow the shape of the dose curve; as a rule, active = well fitted curve in the direction sought with a large enough effect; inconclusive = small, poorly fitted or top-dose-only effect, or another doubt; inactive = no such curve, though single readings can be large; an effect the other way counts as inactive or inconclusive. Potency is read from the fitted curve at half-maximal effect.
SMILES,SW480 rerep,KB-V1 cytotox,KB-3-1 tox,ELG1 repair inh,MCF10A rereplic
CCOC(=O)c1c(C)oc2nc(C)nc(NCc3ccccc3Cl)c12,x,i,i,x,x
Cn1c(SCC(=O)N2CCN(c3cccc(Cl)c3)CC2)nnc1-c1ccncc1,1%,16µM*,13µM*,22%,5%
N#Cc1nc(-c2ccc(OCc3ccccc3)cc2)oc1NCc1cccnc1,0%,i,i,u,-6%
O=C(Nc1ccc2c(c1)OCCO2)C(c1ccnc2ccccc12)N1CCC(Cc2ccccc2)CC1 (stereo not drawn),x,i,i,x,x
COc1ccccc1C(=O)Nc1ccccc1C(=O)N1C(C)CCCC1C (stereo not drawn),0%,u,i,2%,1%
O=S(=O)(Nc1cc(Cl)ccc1-n1cncn1)c1ccccc1Cl,-8%,u,u,-5%,5%
CC(C)c1ccc(C(=O)Nc2ccc(N3CCOCC3)cc2)cc1,u,i,u,15%,23µM*
COc1ccc(-n2cc(-c3ccc(OC(F)F)cc3)[n+]3c2CCCCC3)cc1,-2%,i,u,5.2µM*,4%
CCc1ccc(NC(=O)CCc2ccc(C)o2)cc1,u,i,u,-10%,16µM*
COc1ccc(-c2nnc(NC(=O)c3cc(C)on3)s2)cc1,2%,i,i,u,11%
COc1ccc(CCNC(=O)CCCn2c(=O)c3cccn3c3cccnc32)c(OC)c1OC,-42%,i,i,13µM*,-1%
O=C1N[C@@H](c2ccccc2)COC(=O)[C@@H](Cc2ccc(F)cc2)CC/C=C/C[C@@H]1CC(=O)N(CCO)Cc1ccccc1,-6%,i,i,26µM*,18%
COc1ccc(Br)cc1CN(C)C(C)C(=O)Nc1cc([N+](=O)[O-])ccc1OC (stereo not drawn),1%,i,u,u,11%
CC(C)(C)c1ccc(Cn2nnc3c(=O)[nH]c(C4CCN(C(=O)c5ccco5)CC4)nc32)cc1,-3%,i,u,10µM*,13%
COc1ccc(C(=O)Nc2ccc(N3CCCC3)cc2)cc1OC,4%,i,u,u,u
CCOc1ncccc1C(=O)NCCc1ccc(S(N)(=O)=O)cc1,-32%,i,i,-6%,5%
Cc1ccc(NC(=O)CSc2nc3n[nH]c(C)c3c(=N)n2-c2ccccc2C)cc1C,x,i,i,x,x
COc1ccc(-c2noc(-c3ccccc3C(=O)NCc3ccco3)n2)cc1OC,-4%,3.7µM*,i,8.2µM*,u
Cn1c(=O)c2c(nc(NCc3ccccc3)n2Cc2ccccc2)n(C)c1=O,x,i,i,x,x
Cc1ccc(C)c(NC(=O)Cn2c(=O)n(CC(=O)NCCc3ccccc3)c(=O)c3ccccc32)c1,x,i,i,x,x
CCOC(=O)C1=C(COC(=O)c2cc(Br)c(Br)s2)NC(=O)NC1C (stereo not drawn),3%,i,i,3%,0%
CCc1ccc(-n2c(=S)sc3c(=O)n(-c4ccccc4C)c(SCC(=O)O)nc32)cc1,u,u,i,-2%,4%
CC(=O)NC(c1ccco1)c1cc(F)c2cccnc2c1O (stereo not drawn),7%[9.22 µM],i,u,u,u
C/C(=N/NC(=O)c1ccco1)c1cccc(NC(=O)c2ccc(C)o2)c1,0%,i,i,-8%,28%
COc1cc(C2=NOC(C(=O)NCc3cccs3)C2)cc(OC)c1OC (stereo not drawn),6.5µM*,2.6µM*,2.1µM*,1%,10µM*
SMILES,SW480 rerep,KB-V1 cytotox,KB-3-1 tox,ELG1 repair inh,MCF10A rereplic
Cc1ccc2occ(CN3CCN(c4ccccc4)CC3)c(=O)c2c1,-3%,23µM*,i,3%,u
Cc1ccc(S(=O)(=O)NN=CC=CC=NNS(=O)(=O)c2ccc(C)cc2)cc1,x,i,i,x,x
Cc1cc2n(n1)CCCN2C(=O)Nc1ccccc1F,x,u,i,x,x
Cc1cc(SCC(=O)N/N=C/c2ccc(O)cc2O)nc2ccccc12,12µM*,i,u,2%,18%
CCCc1nc2ccccc2c(C(=O)OCC(=O)N2CCc3ccccc32)c1CC,0%,6.5µM*,u,16µM*,21µM*
C=C1C(=O)[C@]23C[C@H]1CC[C@H]2[C@]1(C)[C@@H](OC(C)=O)CC[C@@](C)(C(=O)O)[C@H]1C[C@@H]3O,x,i,u,x,x
CC1CC(C)CN(c2oc(-c3ccco3)nc2C#N)C1 (stereo not drawn),1%,21µM*,i,5%,u
COc1ccc(NC(=O)C/C(C)=N/NC(=O)c2ccco2)c([N+](=O)[O-])c1,-22%,u,i,-4%,4%
Cc1cccc(Cn2ncc(Cl)c(Cl)c2=O)c1,5.8µM*,21µM*,u,u,13µM*
CCC(CC)C(=O)NC1CC(=O)N(c2ccc3c(c2)OCCO3)C1 (stereo not drawn),x,u,i,x,x
O=C(CCCN1CCN(c2ccccc2)CC1)c1ccc(F)cc1,x,i,i,x,x
CC(C)CC(=O)N1CCN(S(=O)(=O)c2ccc3ccccc3c2)CC1,4%,7.3µM*,u,u,6%
CCOc1nc(-c2ccccc2)ccc1-c1noc(COC)n1,u,23µM*,i,u,24%
COc1ccc(NC(=S)N2CCC(C(=O)c3ccc(C)cc3)CC2)cc1,9%,i,i,-5%,-9%
O=C(NCCN1CCN(c2ccc([N+](=O)[O-])cc2)CC1)NCc1ccccc1,2%,i,u,u,u
Cc1ccc(OCCCCn2ccnc2C)c(C)c1,7%,u,i,12µM*,15µM*
CN(c1ccccc1)S(=O)(=O)c1ccc(NC(=O)CC(=O)c2ccccc2)cc1,6%,i,i,x,10%
CCCS(=O)(=O)N1CCCC(c2nc(-c3cccc(OC)c3)no2)C1 (stereo not drawn),2%,12µM*,i,u,-3%
COc1cccc(-n2nnc3c(=O)n(Cc4ccc(Cl)cc4)cnc32)c1,-7%,15µM*,i,1%,11%
CCOC(=O)N1CCC(NC(=O)c2cc(S(=O)(=O)N3CCC4(CC3)OCCO4)ccc2F)CC1,1%,23µM*,i,u,12%
COc1cccc(C(=O)NCC[N+](C)(C)C)c1,x,i,i,x,x
COc1cccc(CNC(=O)C2CCN(S(=O)(=O)c3ccc4c(c3)CCCN4C(C)=O)CC2)c1,x,u,i,x,x
OCCN1CCN(c2ncnc3c2ncn3[C@H]2CN(Cc3ccncc3)C[C@@H](CO)O2)CC1,x,i,u,x,x
CN1CCN(c2ccccc2NC(=O)c2ccc(-c3cccc(Cl)c3)o2)CC1,u,i,u,u,21µM*
COc1ccccc1CNC(=O)CN1NS(=O)(=O)c2ccccc2C1=O,u,i,i,-1%,-1%
